From PubChem BioAssay AID488969 (Vanderbilt High Throughput Screening Facility, 2010) come the findings set out here.

Structures are written as SMILES. The full ranking holds about 110,000 compounds; the median of “z-score” is about -0.1, and the highest 2% start at about 2. This excerpt belongs to a sample that is enriched for the highest values. Active and inactive are the calls of the source.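 How the source made its calls: active means z-score in the third read window above 3 or below -3; inactive means the rest.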

For the test, the target named is Metabotropic glutamate receptor 8 (Rattus norvegicus) (UniProt P70579). Briefly: mGluR8 Gi/Go-coupled signaling modulation – cell-based, rat, thallium flux, HTS, primary screen (AID 488969). To be noted: HEK293 rat mGluR8, GIRK (G protein-gated inwardly rectifying potassium channel) thallium flux, FluoZin2; at 10 µM; stronger effect = higher value; submaximal glutamate (EC20) added with thallium.
Metabotropic glutamate receptor 8 (Rattus norvegicus), sequence (P70579 whole entry, looked up): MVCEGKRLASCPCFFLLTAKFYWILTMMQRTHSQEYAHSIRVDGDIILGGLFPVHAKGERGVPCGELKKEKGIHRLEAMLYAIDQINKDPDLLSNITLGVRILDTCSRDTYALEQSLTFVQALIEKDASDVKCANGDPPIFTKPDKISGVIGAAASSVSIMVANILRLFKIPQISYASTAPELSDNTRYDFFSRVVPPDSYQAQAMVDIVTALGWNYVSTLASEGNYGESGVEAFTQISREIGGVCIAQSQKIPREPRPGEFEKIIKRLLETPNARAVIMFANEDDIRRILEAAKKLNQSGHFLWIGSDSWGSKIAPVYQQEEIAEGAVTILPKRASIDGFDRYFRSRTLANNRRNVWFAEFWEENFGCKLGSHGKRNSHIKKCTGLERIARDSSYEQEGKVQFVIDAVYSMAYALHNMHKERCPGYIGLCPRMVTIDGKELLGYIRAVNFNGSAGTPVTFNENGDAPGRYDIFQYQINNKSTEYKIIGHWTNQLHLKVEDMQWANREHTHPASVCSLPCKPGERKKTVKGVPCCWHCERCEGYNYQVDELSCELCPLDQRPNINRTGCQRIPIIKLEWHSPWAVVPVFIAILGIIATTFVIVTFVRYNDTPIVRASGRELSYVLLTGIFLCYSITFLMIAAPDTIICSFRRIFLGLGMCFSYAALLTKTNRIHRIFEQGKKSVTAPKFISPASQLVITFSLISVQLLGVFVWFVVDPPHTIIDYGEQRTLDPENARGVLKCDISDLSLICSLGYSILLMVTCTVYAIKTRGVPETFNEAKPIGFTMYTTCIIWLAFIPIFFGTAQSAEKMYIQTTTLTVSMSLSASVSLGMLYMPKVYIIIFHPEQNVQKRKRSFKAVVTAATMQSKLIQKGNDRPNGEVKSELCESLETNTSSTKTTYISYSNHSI
`O=[N+]([O-])c1ccc(OCC(O)CN2CCN(c3ccccc3F)CC2)cc1` (stereo unspecified) displayed a z-score of -0.357. The figure for `CC(C)n1c(CCC(=O)O)ccc1-c1ccccc1` is 2.11. The figure for `C#CCn1cc(/C=N/NC(=O)c2cc3ccccc3o2)c2ccccc21` is -0.24; for `CCn1c(=O)c2ccccc2n2c(SCC(=O)N3CCc4ccccc4C3)nnc12` it is 1.51; for `CC(=O)Nc1ccc(S(=O)(=O)NNC(=O)c2cc3c4ccccc4n(C)c3s2)cc1` it is -0.78.

`O=C(c1ccc(Cl)cc1)C1CCN(C(=O)C2CC2)CC1` yielded a z-score of 0.108. The figure for `Cc1oc(/C=N/NC(=O)CN(c2ccccc2Br)S(C)(=O)=O)cc1Br` is -0.262; for `CCc1sc(C(=O)Nc2ccc(F)cc2C)cc1C` it is -0.0957; for `CCc1ccc(-c2nc(CN3CCCC(C(=O)NCCc4ccc(OC)c(OC)c4)C3)c(C)o2)cc1` (stereo unspecified) it is 2.2. In the case of `Cc1ccc(NC(=O)C(NC2CCCc3ccccc32)c2ccccc2)cc1Cl` (stereo unspecified) it was -0.174; in that of `CCOC(=O)c1c(N)sc2c1CCC(CC)C2` (stereo unspecified), 0.0842; in that of `COC(=O)/C=C/C(=O)N1CCN(c2ccccc2)CC1`, -0.0929. In the case of `CCCCNc1c2c(nc3c(-c4ccccc4)c(C)nn13)CCC2` it was -0.294; in that of `Cc1ccc(-c2cc(C(=O)NCc3cnn(C)c3C)c3cc(Br)ccc3n2)cc1`, -0.453. On to `CCOc1ccccc1CNC(=O)CCNC(=O)Cn1ccc2ccccc2c1=O`, for which the z-score was 0.269. In the case of `O=C(CSc1nc2ccccc2[nH]1)NC1CCCc2ccccc21` (stereo unspecified) it was 2.41; in that of `COc1ccc(OC)c(C(=O)CSc2nc3cccnc3n2C)c1`, 0.718; in that of `Cn1c(=O)c2c(nc(SCC(=O)NCc3ccco3)n2C)n(C)c1=O`, 0.332. `Cc1nn(CC(O)COc2ccc3c(c2)CCC3)c(C)c1C` (stereo unspecified): the z-score was -0.0908. In the case of `Cc1cc(C)c(NC(=O)c2ccccc2N(C)S(C)(=O)=O)c(C)c1` it was 0.0701. In the case of `Cc1ccc(Nc2nc(N)c([N+](=O)[O-])c(NCc3ccco3)n2)cc1C` it was 0.169; in that of `CCCn1nc(CC(=O)OCC)c2ccccc2c1=O`, 0.73.

Turning to `C/C(=N\NC(=O)c1ccccc1O)c1ccc(Br)s1`, the z-score was determined as 2.99. In the case of `NC1=NC(=O)/C(=C/c2cccs2)S1` it was -0.848; in that of `CC(=O)C(/C=N/c1cc(-c2ccc(C)cc2)nn1-c1ccccc1)=C(\C)O`, -0.251; in that of `CCOC(=O)CNC(=O)CSc1nc2ncc(Br)cc2[nH]1`, 0.941.

Compound `Cc1cc(NC(=O)C2C3C(=O)N(Cc4ccc(Cl)cc4)C(C(=O)NCc4ccccc4)C34C=CC2(C)O4)no1` (stereo unspecified) showed a z-score of 0.193. As for `Cc1ccc(NC(=O)CN(C)S(=O)(=O)c2cnc[nH]2)cc1C`, the z-score stood at 2.45.

With `COC(=O)c1cc(C(=O)OC)cc(N2C(=O)CC(Sc3nc(C)cc(C)n3)C2=O)c1` (stereo unspecified), the z-score was 0.178.

On to `CNc1nc(SCc2ccccc2)nc(N2CCOCC2)n1`, for which the z-score is -0.587. The figure for `COC(=O)N1CCN(c2ccc(OC)cc2)CC1` is -0.134. In turn, `CCOC(=O)C1=C(C)NC(=O)C(C(N)=O)C12CCCC2` (stereo unspecified) yielded a z-score of -0.24.

Regarding `O=C(Cc1ccccc1)N/N=C/c1ccc(OC(=O)/C=C\c2ccco2)cc1`, the z-score is -0.0554.

As to `COc1cccc(Nc2nc(C)cc(C)c2C#N)c1`, the z-score was -0.0986.

For `S=c1[nH]nc(-c2ccc3ccccc3n2)n1Cc1ccccc1`, the z-score was 0.834.

For the compound `CCC(NC(=O)Nc1nnc(C(F)(F)F)s1)(C(F)(F)F)C(F)(F)F`, the z-score was 0.241. For `Cc1ccccc1C(=O)NC(=S)Nc1ccc(S(=O)(=O)N(C)c2ccccc2)cc1`, the z-score worked out at 1.07. The figure for `CC1CCCN(C(=O)C2CCCN(S(=O)(=O)c3cccc4nsnc34)C2)C1` (stereo unspecified) is 0.195; for `CC1CCCC(NC(=S)NC(=O)c2cncc(Br)c2)C1C` (stereo unspecified) it is 6.76 (active); for `COc1cccc(-c2nc(CS(=O)CC(=O)O)c(C)o2)c1` (stereo unspecified) it is 0.0172. In the case of `CC(OC(=O)CN(C)S(=O)(=O)c1ccc(Cl)cc1)C(=O)Nc1ncc(Cl)cc1Cl` (stereo unspecified) it was -0.285; in that of `CCN(CC)S(=O)(=O)c1cc(Br)c(C)cc1OC`, -0.159. In the case of `Cc1ccnc(NC(=S)NC(=O)c2cccs2)c1` it was 7.29 (active).

Turning to `Cc1ccc(NC(=O)c2cc(-c3ccccc3)nn2-c2ccccc2)cc1`, the z-score was 1.28.

For the compound `CCCN1CCC(NC(=O)Nc2ccc(OC)c(OC)c2)CC1`, the z-score was determined as 0.00828. `CCOC(=O)C1=C(C)C(c2ccccc2)NC(=S)N1` (stereo unspecified) came in with a z-score of 0.0117. In the case of `COc1ccc(NC(=O)c2cc(Cl)ccc2NC(=O)c2ccco2)c(OC)c1` it was 0.354. The figure for `Cc1ccc(S(=O)(=O)Nc2ccc3nc(C)sc3c2)cc1` is -0.613; for `COc1ccccc1NC(=O)C(=O)NNC(=O)c1ccco1` it is 2.81.

Turning to `S=C(Nc1ccccc1Cl)Nc1ccc(Cl)cc1Cl`, the z-score is 5.05 (active). `CCOC(=O)Cc1csc(NC(=O)c2ccc(Br)s2)n1` came in with a z-score of 1.08. The figure for `O=C(NC(=S)Nc1ccccc1N1CCOCC1)c1ccc([N+](=O)[O-])cc1` is 0.377; for `O=C(NC1CCCc2ccccc21)c1cccc(S(=O)(=O)N2CCN(c3ccccc3)CC2)c1` (stereo unspecified) it is 2.28. Turning to `O=C(NCc1ccco1)C1CCN(c2ccc(N3CCOCC3)nn2)CC1`, the z-score is 0.321. The figure for `Cc1ccc(Nc2nnc(SC/C(O)=C(\C#N)c3nc4ccccc4[nH]3)s2)c(C)c1` is -0.166; for `Fc1cccc2sc(Nc3nc4cc5c(cc4s3)OCCO5)nc12` it is 2.25.

Regarding `COc1ccc(CSc2nc3ccccc3[nH]2)cc1`, the z-score was 0.53. The figure for `COc1ccc(C/C(C)=N/NC(=S)Nc2ccc(C)c(C)c2)cc1` is 1.65; for `COC(=O)c1ccccc1NC(=S)NC(NC(=O)c1ccccc1[N+](=O)[O-])C(Cl)(Cl)Cl` (stereo unspecified) it is 2.67. With `COC(=O)c1ccccc1NC(=S)NC(=O)c1ccc2ccccc2c1`, the z-score is 0.231. The figure for `O=S(=O)(c1ccc(F)cc1)N1CCN(c2ncnc3c2cnn3-c2ccccc2)CC1` is 2.11.
